Compound activity as filed in PubChem.
G9a block = inhibitors of human histone lysine methyltransferase G9a. Q96KQ7. G9a H3K9 monomethylation, AlphaScreen, 2 h. Potency, µM (doses to about 102 µM), without a hit: at the highest dose activity, negative = inhibition, actives largely listed as inhibitors. 350,000 compounds, 8.8% hits; note: potency is the fitted concentration of half-maximal effect; % is set by controls: 0 for no effect and ±100 for the full control effect; nearly all actives have a fitted effect of over 75% in size
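Signal arises when biotinylated H3K9 peptide, once monomethylated, bridges streptavidin donor and antibody-captured acceptor beads. Enzyme at 20 nM was preincubated 15 min with test compounds; peptide 500 nM and SAM 20 uM then reacted for 2 h.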
JMJD2A Tudor inh = inhibitors of human JMJD2A Tudor domain. O75164. AlphaScreen JMJD2A-Tudor / H3K4me3 peptide binding. Potency, µM (highest dose often 114 µM), inactives show top-dose activity change, negative = inhibition, hits mostly inhibitors. 390,000 compounds, 4.4% hits; note: potency is the fitted concentration of half-maximal effect; % is set by controls: 0 for no effect and ±100 for the full control effect; nearly all actives have a fitted effect of over 50% in size
Target sequence (O75164 whole entry, looked up, the tested form may be a part): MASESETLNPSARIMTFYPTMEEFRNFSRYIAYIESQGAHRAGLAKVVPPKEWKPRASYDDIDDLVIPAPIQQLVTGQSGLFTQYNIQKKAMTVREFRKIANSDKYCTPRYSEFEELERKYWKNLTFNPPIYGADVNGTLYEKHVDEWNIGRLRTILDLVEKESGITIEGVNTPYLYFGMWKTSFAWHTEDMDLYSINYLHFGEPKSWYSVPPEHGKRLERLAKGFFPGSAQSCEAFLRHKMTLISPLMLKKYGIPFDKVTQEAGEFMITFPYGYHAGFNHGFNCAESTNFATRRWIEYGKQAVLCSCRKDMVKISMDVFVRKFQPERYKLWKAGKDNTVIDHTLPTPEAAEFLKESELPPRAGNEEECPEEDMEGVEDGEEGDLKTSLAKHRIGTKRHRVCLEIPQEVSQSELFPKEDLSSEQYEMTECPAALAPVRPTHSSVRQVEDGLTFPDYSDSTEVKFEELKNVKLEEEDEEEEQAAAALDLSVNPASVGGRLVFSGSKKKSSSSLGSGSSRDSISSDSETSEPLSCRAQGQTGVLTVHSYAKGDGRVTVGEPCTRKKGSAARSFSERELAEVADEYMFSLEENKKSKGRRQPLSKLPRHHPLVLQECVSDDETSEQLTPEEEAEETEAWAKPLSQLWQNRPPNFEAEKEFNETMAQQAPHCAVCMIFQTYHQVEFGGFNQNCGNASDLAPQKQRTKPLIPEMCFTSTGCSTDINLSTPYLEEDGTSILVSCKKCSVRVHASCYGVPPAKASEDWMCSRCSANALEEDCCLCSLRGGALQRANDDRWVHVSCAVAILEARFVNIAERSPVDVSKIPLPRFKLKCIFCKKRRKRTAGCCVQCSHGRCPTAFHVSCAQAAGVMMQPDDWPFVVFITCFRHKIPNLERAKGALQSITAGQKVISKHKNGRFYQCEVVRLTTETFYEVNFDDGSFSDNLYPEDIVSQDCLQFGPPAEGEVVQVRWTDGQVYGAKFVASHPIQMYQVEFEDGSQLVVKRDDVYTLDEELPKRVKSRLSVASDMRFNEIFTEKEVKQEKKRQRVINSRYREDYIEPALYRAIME
HP1b chromo inh = inhibitors of HP1-beta chromodomain binding to methylated histone tails; P83916; AlphaScreen HP1-beta / biotin-H3K9me3 peptide binding; Potency, µM (top dose mostly 114 µM), without a hit: at the highest dose activity change, negative = inhibition, hits mostly inhibitors; 390,000 compounds, 0.56% hits; note: potency is the fitted concentration of half-maximal effect; nearly all actives have a fitted effect of over 70% in size
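HP1-beta protein (50 nM final) preincubated 30 min at room temperature with biotinylated H3(1-18)K9me3 peptide (50 nM) in PBS pH 7.4, 0.01% Tween-20, then compound added for 30 min. AlphaScreen streptavidin donor/nickel chelate acceptor beads (10 ug/mL final), 30 min dark, luminescence read.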
BAZ2B inh = BAZ2B (human) inhibition; Q9UIF8; AlphaScreen BAZ2B-H3K14Ac peptide displacement; Potency, µM (highest dose often 114 µM), for the others: at the top dose activity change, negative = inhibition, actives largely listed as inhibitors; 360,000 compounds, 4.4% hits; AID 504333; note: potency is the fitted concentration of half-maximal effect; % is set by controls: 0 for no effect and ±100 for the full control effect; nearly all actives have a fitted effect of over 60% in size
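AlphaScreen displacement: compounds (up to 110uM) incubated 30 min at room temperature with a preformed 50 nM BAZ2B/50 nM biotinylated H3K14Ac peptide complex in PBS pH 7.4 with Tween-20. Donor and acceptor beads at 10 ug/mL final added, 20 min light-protected before reading.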
CtBP-E1A inh = inhibitors of CtBP/E1A interaction; AlphaScreen GST-E1A/His-CtBP binding, 1536-well; stronger effect = lower value; activity change, % (test concentration not listed); 340,000 compounds, 0.49% hits; AID 651724; in the data active = activity change below about -65%; inconclusive = mostly about -30% to -63%; note: % is set by controls: 0 for no effect and ±100 for the full control effect
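AlphaScreen with 125 nM GST-E1A and 125 nM His-CtBP (5X stocks) in Tris pH 8.0, 300 mM NaCl, BSA, Tween 20, TCEP. Compounds preincubated 2 h at 37 deg C, then glutathione donor/nickel acceptor beads added for 1 h at 37 deg C in dark.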
Six1-Eya2 inh = Six1/Eya2 interaction inhibition | Q15475+O00167 | AlphaScreen GST-Six1/His-Eya2 binding, biochemical; stronger effect = lower value | activity change, % (test concentration not listed) | 360,000 compounds, 0.56% hits | AID 651725; in the data active = activity change below about -65%; inconclusive = mostly about -30% to -63%; note: % is set by controls: 0 for no effect and ±100 for the full control effect
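Compounds are tested against tagged Six1 and Eya2 proteins bridged by glutathione donor and nickel acceptor beads; after a one-hour incubation at 37 °C without light, AlphaScreen emission is recorded.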
The depositor's hits bear a star; ? = inconclusive; · = not tested or not shown; [ ] = remark or other dose. This is a sample that favours compounds with a hit; in the whole collection about 10% have one here. Unless noted, calls come from the whole dose curve; as a rule, active = well fitted inhibition curve with a large enough effect; inconclusive = small, poorly fitted or top-dose-only effect; inactive = no such curve, though single readings can be large or run the other way.

SMILES	G9a block	JMJD2A Tudor inh	HP1b chromo inh	BAZ2B inh	CtBP-E1A inh	Six1-Eya2 inh
Cc1ccc(N=C2S/C(=C\c3cn(CC(=O)O)c4ccccc34)C(=O)N2C)cc1	79µM*	-24%	-9%	?	-7	-28
Clc1ccc(-c2csc(N/N=C/c3ccc4c(c3)OCO4)n2)cc1	40µM*	-25%	14%	-10%	16	-2
O=C(CN1CCCCC1)NCC(=O)Nc1ccc(F)c(F)c1F	-2%[2.33 µM]	4%	47%	2%	15	-5
O=C(Cn1c(=O)n(Cc2nc(-c3ccccc3)no2)c(=O)c2ccccc21)Nc1cccc(C(F)(F)F)c1	?	1%	36%	-12%	·	·
COCCNC(=O)C1=CC(c2ccc3c(c2)OCO3)=NS(=O)(=O)N1C	-1%[59 µM]	-6%	25%	-1%	·	·
O=C(O)C1CC(=O)N(c2ccc3c(c2)OCCO3)C1 (centres undefined)	-26%[59 µM]	3.2µM*	?	?	11	-16
O=C(CSc1ccc(Br)cc1)N1CCN(C(=O)c2ccco2)CC1	45µM*	-8%	46%	-6%	-3	-4
COc1cccc(C(=O)N2CCC(N3CCN(Cc4ccc(F)cc4)C(=O)C3=O)CC2)c1	5%[59 µM]	-12%	9%	1%	·	·
COc1ccc(CC(=O)NCc2n[nH]c(=S)n2-c2ccccc2OC)cc1	35µM*	14µM*	52%	·	7	-4
O=S(=O)(c1cccc2nonc12)N1CCN(c2ccccc2F)CC1	·	-28%	6%	-6%	-13	-6
COCCN=c1scc(-c2cc(OC)ccc2OC)n1/N=C/c1c[nH]c2ccccc12	10µM*	40µM*	?	11µM*	?	?
NCCCC[C@@H]1NC(=O)c2cc([N+](=O)[O-])cc(I)c2SC[C@@H](C(N)=O)NC(=O)[C@H](CCC(N)=O)NC1=O	8.9µM*	?	27%	?	·	1
CCc1cccc2sc(N(CCCN3CCOCC3)C(=O)CS(=O)(=O)c3ccccc3)nc12	6%	?	17%	5%	-3	-17
CCCCNC(=O)c1cccc(-n2c(C)nc3cccnc32)c1	5%[59 µM]	14%	43%	1%	·	·
CCSC(=O)N=Nc1ccc(O)cc1	·	56µM*	?	·	18	-4
S=C(Nc1ccc(Cl)cc1)N(CCCN1CCOCC1)Cc1cccs1	-37%	-14%	7%	-21%	-4	4
O=C(CSc1nc2ccccc2s1)N1N=C(c2cccs2)CC1c1ccc(F)cc1 (centres undefined)	13%[59 µM]	-10%	28%	-10%	8	3
CC(C)NC(=O)c1ccc(Cn2c(=O)c3cccn3c3cccnc32)cc1	7%[59 µM]	13%	28%	-4%	·	·
Cc1nc2ccsc2c(=O)n1-c1cccc(Cl)c1	·	4%	38%	·	3	8
COc1cc(/C=C2/SC(=S)N(CCC(=O)N3CCN(C)CC3)C2=O)cc(OC)c1OC	·	·	·	·	-3	1
Cn1c(=O)c2[nH]c(-c3ccccc3)nc2n(C)c1=O	7%[59 µM]	·	·	8%	·	·
COc1ccc(N2CCN(C(CNC(=O)c3c(F)cccc3F)c3ccc4c(c3)OCO4)CC2)cc1 (centres undefined)	10µM*	50µM*	-11%[57 µM]	?	·	·
CN(C)C(=O)CSc1nc2ccccc2n1CC(=O)N1CCN(c2ccccc2)CC1	13%[59 µM]	-14%	22%	-30%	0	1
Fc1ccc(CNc2ncccn2)cc1	-3%	8%	25%	4%	6	3
Cc1ccc(C)c(N2CCN(S(=O)(=O)c3ccc(F)c(C(=O)Nc4ccc(Cl)cc4Cl)c3)CC2)c1	5%[59 µM]	-15%	25%	1%	·	·
C=CCNc1nc(C(=O)OCC(=O)Nc2c(Cl)cccc2C(F)(F)F)cs1	?	35µM*	14%	?	-21	12
C[C@H](NC(=O)N1CCn2c1nc1ccccc12)C(=O)NCc1ccc(F)cc1	-3%	-10%	48%	-28%	5	1
